Measurements taken from PubChem BioAssay.
The source made the active and inactive calls. Unless noted, how the calls were made is not given here.

What was measured:
[1] = system: Wnt5a (protein binding on small-molecule microarray); assay: small molecules binding Wnt5a protein – biophysical, small-molecule microarray, 635/667 nm fluorescence, primary screen (AID 1142); settings: 635 nm fluorescence, higher = more signal;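 further: fluorescence read at 667 nm with signal to noise per printed feature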
[2] = ATP-based viability of Huh7 replicon cells – cell-based, CellTiter-Glo luminescence, basal, 48 h, cytotoxicity control for HCV replication inhibitor project, primary screen (AID 1143); settings: higher = more signal, called active from +8 up or from −8 down;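 further: Huh7 hepatoma cells carrying a hepatitis C replication reporter with no stimulus; test concentration not given here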
[3] = Pseudomonas biofilm growth suppression – PAO1 strain, BacTiter-Glo luminescence, LB-PBS, primary screen (AID 1144); settings: P. aeruginosa PAO1 biofilm, 12 h, higher = more signal
[4] = basal CRE-LacZ reporter activity in PC12 – cell-based, unstimulated, primary screen (AID 1145); settings: no forskolin, luminescence, 4.5 h, higher = more signal, called active from +8 up or from −8 down
[5] = forskolin-driven CRE-LacZ activity in PC12 – cell-based, CRE-LacZ reporter, forskolin-stimulated, primary screen (AID 1146); settings: luminescence, 4.5 h, higher = more signal, called active from +8 up or from −8 down;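 further: PC12 cells with 6xCRE LacZ reporter stimulated by forskolin 10 µM; beta-galactosidase reporter signal reflecting CREB driven transcription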
[6] = target: Streptavidin (Streptomyces avidinii) (UniProt P22629); assay: compounds binding control protein streptavidin – biophysical, small-molecule microarray, 635/667 nm fluorescence, artefact control for SMM compound annotation, primary screen (AID 1147); settings: higher = more signal;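 further: signal reflects streptavidin binding to arrayed compounds as a control protein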
[7] = probe aInhba binding on compound microarray – biochemical, small-molecule microarray, 635/667 nm fluorescence, primary screen (AID 1148); settings: higher = more signal;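 further: score merges 667nm spot fluorescence with signal-to-noise for antibody binding to printed compounds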
Torsin-1A (Homo sapiens) [8] = target: Torsin-1A (Homo sapiens) (UniProt O14656); assay: TOR1A wild-type binding on microarray – cell lysate, small-molecule microarray, lysate, 635/667 nm, primary screen (AID 1149); settings: COS7 hTOR1A-WT lysate, 635 nm fluorescence, higher = more signal
Torsin-1A (Homo sapiens) [9] = target: Torsin-1A (Homo sapiens) (UniProt O14656); assay: torsin A mutant lysate binding on microarrays – cell lysate, small-molecule microarray, COS7 lysate, 635/667 nm fluorescence, primary screen (AID 1150); settings: COS7 hTOR1A mutant lysate, 635 nm fluorescence, higher = more signal;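 further: score pools 667 nm emission and signal to noise measuring lysate protein binding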
[10] = system: Sonic hedgehog protein (Shh); assay: Sonic hedgehog microarray binding compounds – biochemical, small-molecule microarray, 635/667 nm fluorescence, primary screen (AID 1151); settings: 635 nm fluorescence, higher = more signal;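 further: Shh protein binding to compounds spotted on small-molecule microarray slides; score combines spot fluorescence intensity with signal-to-noise across triplicate slides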
[11] = optical density shifts of acrAB sulA E. coli – strain DRC41, OD650, 48 h, E. coli filamentation inducer project, primary screen (AID 1152); settings: higher = more signal, called active from +8 up or from −8 down;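 further: E. coli MC1000 strain DRC41 lacking acrAB efflux pump and sulA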
[12] = probe aLefty1 binding on compound microarray – biochemical, small-molecule microarray, 635/667 nm fluorescence, primary screen (AID 1153); settings: higher = more signal;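 further: score merges spot fluorescence with signal-to-noise ratio from the scanned slide images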
[13] = plasmodial surface anion channel blockers, osmotic lysis – cell-based, P. falciparum Indochina, OD700, 1 h, primary screen (AID 1154); settings: P. falciparum Indochina infected RBC osmotic lysis, higher = more signal, called active from +8 up or from −8 down
[14] = plasmodial surface anion channel blockers, osmotic lysis – cell-based, P. falciparum Indochina, OD700, 2 h, primary screen (AID 1155);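 further: lysis reports solute entry through the parasite surface anion channel PSAC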; settings: P. falciparum Indochina infected erythrocytes, higher = more signal, called active from +8 up or from −8 down
[15] = changes in parasitized red cell lysis, either direction – P. falciparum Indochina, OD700, 3 h, PSAC antagonist project, primary screen (AID 1156); settings: P. falciparum-infected erythrocytes, osmotic lysis, higher = more signal, called active from +8 up or from −8 down
[16] = plasmodial surface anion channel blockers, osmotic lysis – cell-based, P. falciparum Indochina, OD700, 18 h, primary screen (AID 1157); settings: P. falciparum Indochina infected erythrocytes, osmotic lysis OD700, 18 h; higher = more signal, called active from +8 up or from −8 down
[17] = S6 kinase pathway phospho-S6 level changes – cell-based, A549, cytoblot, luminescence, serum-stimulated, primary screen (AID 1158); settings: 5 h, higher = more signal;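 further: serum-stimulated A549 lung adenocarcinoma cells; signal is phosphorylated S6 detected by cytoblot immunostaining with HRP secondary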
[18] = target: NADPH oxidase 2 (Homo sapiens) (UniProt P04839); assay: compounds shifting NOX2 Amplex Red fluorescence – cell-based, HEK293-NOX2, PMA-stimulated, NOX inhibitor project, primary screen (AID 1159); settings: 45 min, higher = more signal, called active from +8 up or from −8 down; further: test concentration not given here
[19] = target: NADPH oxidase 4 (Homo sapiens) (UniProt Q9NPH5); assay: compounds shifting NOX4 Amplex Red fluorescence – cell-based, HEK293-NOX4, tetracycline-induced, NOX inhibitor project, primary screen (AID 1160); settings: HEK293-NOX4, Amplex Red H2O2 fluorescence, 45 min; higher = more signal, called active from +8 up or from −8 down
[20] = target: NADPH oxidase 5 (Homo sapiens) (UniProt Q96PH1); assay: compounds shifting NOX5 Amplex Red fluorescence – cell-based, HEK293-NOX5, NOX inhibitor project, primary screen (AID 1161); settings: HEK293-NOX5, ionomycin, 45 min, higher = more signal
NADPH oxidase 5 (Homo sapiens), sequence (Q96PH1 whole entry, looked up): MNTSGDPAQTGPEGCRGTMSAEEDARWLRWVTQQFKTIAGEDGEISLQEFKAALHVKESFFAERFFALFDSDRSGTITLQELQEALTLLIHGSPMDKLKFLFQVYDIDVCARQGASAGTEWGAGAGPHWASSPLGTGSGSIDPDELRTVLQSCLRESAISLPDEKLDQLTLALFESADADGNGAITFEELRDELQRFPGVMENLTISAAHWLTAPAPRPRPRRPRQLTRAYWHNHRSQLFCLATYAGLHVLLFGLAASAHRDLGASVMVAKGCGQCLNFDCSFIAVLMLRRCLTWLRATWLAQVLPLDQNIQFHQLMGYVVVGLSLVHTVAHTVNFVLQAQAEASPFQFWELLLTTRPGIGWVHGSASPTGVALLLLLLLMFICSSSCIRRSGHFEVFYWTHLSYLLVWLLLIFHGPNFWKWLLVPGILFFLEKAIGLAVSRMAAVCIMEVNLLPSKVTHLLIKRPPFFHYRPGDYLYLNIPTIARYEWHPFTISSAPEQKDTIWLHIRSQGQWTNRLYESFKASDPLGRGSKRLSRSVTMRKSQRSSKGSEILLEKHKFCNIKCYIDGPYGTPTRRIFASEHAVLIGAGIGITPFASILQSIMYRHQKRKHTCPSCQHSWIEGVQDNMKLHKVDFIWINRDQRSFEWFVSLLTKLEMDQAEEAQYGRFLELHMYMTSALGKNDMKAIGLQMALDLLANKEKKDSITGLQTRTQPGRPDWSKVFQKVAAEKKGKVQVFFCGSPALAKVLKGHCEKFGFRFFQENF

NADPH oxidase 2 (Homo sapiens), sequence (P04839 whole entry, looked up): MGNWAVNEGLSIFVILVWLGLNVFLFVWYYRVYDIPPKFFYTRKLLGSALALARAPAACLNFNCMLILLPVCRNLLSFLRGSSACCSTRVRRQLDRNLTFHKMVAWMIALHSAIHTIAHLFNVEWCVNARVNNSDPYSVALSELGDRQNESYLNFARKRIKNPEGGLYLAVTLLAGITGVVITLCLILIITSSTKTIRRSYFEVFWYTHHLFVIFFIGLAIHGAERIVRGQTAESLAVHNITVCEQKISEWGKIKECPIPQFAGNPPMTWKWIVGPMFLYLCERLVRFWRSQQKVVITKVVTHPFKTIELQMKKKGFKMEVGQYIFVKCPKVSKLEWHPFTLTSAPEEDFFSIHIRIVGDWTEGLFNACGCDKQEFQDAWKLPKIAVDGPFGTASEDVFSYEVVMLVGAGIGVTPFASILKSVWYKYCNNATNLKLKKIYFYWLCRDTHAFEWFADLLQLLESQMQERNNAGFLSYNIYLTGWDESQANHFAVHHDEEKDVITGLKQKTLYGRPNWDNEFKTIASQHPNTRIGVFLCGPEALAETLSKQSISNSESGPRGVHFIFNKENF
NADPH oxidase 4 (Homo sapiens), sequence (Q9NPH5 whole entry, looked up): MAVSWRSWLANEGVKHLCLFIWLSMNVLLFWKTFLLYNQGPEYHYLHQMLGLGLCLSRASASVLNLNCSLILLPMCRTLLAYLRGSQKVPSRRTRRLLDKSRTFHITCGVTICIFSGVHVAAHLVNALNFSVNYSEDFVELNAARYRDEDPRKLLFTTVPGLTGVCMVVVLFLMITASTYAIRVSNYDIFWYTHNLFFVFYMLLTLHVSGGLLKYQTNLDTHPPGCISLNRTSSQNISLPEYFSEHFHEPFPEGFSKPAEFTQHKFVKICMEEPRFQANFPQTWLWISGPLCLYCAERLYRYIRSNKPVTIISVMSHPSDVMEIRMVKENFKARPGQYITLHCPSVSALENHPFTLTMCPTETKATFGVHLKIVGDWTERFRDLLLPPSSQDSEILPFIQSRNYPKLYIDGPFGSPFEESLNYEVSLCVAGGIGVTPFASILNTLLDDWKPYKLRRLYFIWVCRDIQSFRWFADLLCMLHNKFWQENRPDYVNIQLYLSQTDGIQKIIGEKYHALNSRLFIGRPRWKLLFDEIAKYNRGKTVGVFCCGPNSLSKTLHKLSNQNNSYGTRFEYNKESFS
Torsin-1A (Homo sapiens), sequence (O14656 whole entry, looked up): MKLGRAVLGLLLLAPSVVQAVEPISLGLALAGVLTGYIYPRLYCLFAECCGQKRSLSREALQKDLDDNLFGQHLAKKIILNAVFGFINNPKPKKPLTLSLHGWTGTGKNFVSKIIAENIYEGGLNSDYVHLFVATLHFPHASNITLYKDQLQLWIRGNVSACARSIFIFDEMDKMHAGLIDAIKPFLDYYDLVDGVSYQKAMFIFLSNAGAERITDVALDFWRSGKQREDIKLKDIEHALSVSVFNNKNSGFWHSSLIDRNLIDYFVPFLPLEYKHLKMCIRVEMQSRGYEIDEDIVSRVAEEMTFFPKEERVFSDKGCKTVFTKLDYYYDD
Streptavidin (Streptomyces avidinii), sequence (P22629 whole entry, looked up): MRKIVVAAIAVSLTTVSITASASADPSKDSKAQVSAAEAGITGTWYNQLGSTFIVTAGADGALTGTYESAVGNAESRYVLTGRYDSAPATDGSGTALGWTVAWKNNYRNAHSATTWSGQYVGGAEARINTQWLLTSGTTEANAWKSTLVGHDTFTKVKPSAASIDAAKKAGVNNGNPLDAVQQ

SMILES	composite z-score [1]	z-score [2]	z-score [3]	z-score [4]	z-score [5]	composite z-score [6]	composite z-score [7]	composite z-score (Torsin-1A (Homo sapiens) [8])	composite z-score (Torsin-1A (Homo sapiens) [9])	composite z-score [10]	z-score [11]	composite z-score [12]	z-score [13]	z-score [14]	z-score [15]	z-score [16]	z-score [17]	z-score [18]	z-score [19]	z-score [20]
NC(=O)NCC#Cc1ccc2c(c1)[C@]1(C(=O)N2)[C@H](C(=O)O)[C@H]2C(=O)O[C@H](c3ccccc3)[C@H](c3ccccc3)N2[C@@H]1c1ccc(O)cc1	-0.0543	0.164 (inactive)	-0.36 (inactive)	0.892 (inactive)	-0.89 (inactive)	1.48	0.174	-0.359	-0.245	1.02	-1.29 (inactive)	0.642	0.141 (inactive)	0.0468 (inactive)	-0.357 (inactive)	0.27 (inactive)	-0.603	1.17 (inactive)	-0.399 (inactive)	-0.349
C=CC[C@@]1(C(=O)N2CCCCC2)N=C(c2ccc(OCCCO)cc2)O[C@@H]1c1ccccc1N=[N+]=[N-]	0.288	-4.35 (inactive)	-0.588 (inactive)	4.01 (inactive)	-1.53 (inactive)	1.18	0.0391	-0.151	1.03	-0.0797	0.432 (inactive)	0.407	31.2 (active)	27.2 (active)	1.27 (inactive)	6.5 (inactive)	0.995	-1.67 (inactive)	0.378 (inactive)	-1.88
O=C(O)C1N=C(c2ccc(OCCCO)cc2)N(c2ccccc2)O1 (stereo not given)	0.222	-0.205 (inactive)	1.3 (inactive)	0.101 (inactive)	1.16 (inactive)	0.926	-0.166	0.666	1.72	0.287	0.0785 (inactive)	0.0245	18.5 (active)	2.35 (inactive)	0.874 (inactive)	0.497 (inactive)	-0.284	-2.6 (inactive)	0.0373 (inactive)	-0.638
COCCOC(=O)N1C(=O)[C@@]2(c3ccccc31)[C@H](C(N)=O)[C@H]1C(=O)O[C@H](c3ccccc3)[C@H](c3ccccc3)N1[C@@H]2c1ccc(O)cc1	0.169	-2.51 (inactive)	-0.166 (inactive)	-0.375 (inactive)	0.06 (inactive)	-0.432	-0.204	0.603	0.779	0.105	0.912 (inactive)	-0.649	0.658 (inactive)	-1.28 (inactive)	-0.142 (inactive)	-2.25 (inactive)	2.74	-0.339 (inactive)	-0.637 (inactive)	-0.534
COCCOC(=O)N1C(=O)[C@@]2(c3cc(C#CCCO)ccc31)[C@H](c1ccc(OCCO)cc1)N1[C@H](c3ccccc3)[C@H](c3ccccc3)OC(=O)[C@H]1[C@@H]2C(N)=O	0.711	-1.47 (inactive)	0.502 (inactive)	0.209 (inactive)	1.71 (inactive)	0.266	0.364	0.271	0.569	0.811	0.391 (inactive)	0.0329	12.1 (active)	2.16 (inactive)	0.136 (inactive)	0.932 (inactive)	-0.296	1.93 (inactive)	-0.511 (inactive)	0.419
CCOC(=O)[C@H]1C/C=C/C[C@H](C(=O)OCC)C(=O)O[C@H]2[C@@H](OC)O[C@H](CO)[C@@H](OC(=O)c3ccc(Br)cc3)[C@@H]2OC1=O	0.168	-3.02 (inactive)	-0.79 (inactive)	0.342 (inactive)	-0.0314 (inactive)	-0.0923	0.0464	0.441	-0.15	0.473	-0.365 (inactive)	-0.0349	2.35 (inactive)	1.54 (inactive)	-0.128 (inactive)	0.877 (inactive)	0.0379	-1.81 (inactive)	-0.145 (inactive)	-1.24
COCCOC(=O)N1C(=O)[C@@]2(c3cc(C#Cc4ccc(OC)cc4)ccc31)[C@H](c1ccc(O)cc1)N1[C@H](c3ccccc3)[C@H](c3ccccc3)OC(=O)[C@H]1[C@@H]2C(=O)Nc1nc2ccccc2s1	0.169	-1.07 (inactive)	-0.155 (inactive)	0.182 (inactive)	-0.0609 (inactive)	0.302	-0.11	0.277	0.226	1.76	-1.12 (inactive)	0.269	1.41 (inactive)	0.616 (inactive)	-1.14 (inactive)	1.01 (inactive)	0.263	1.95 (inactive)	0.183 (inactive)	-0.164
COCC(=C=CC[C@@H](O)c1ccc(OCCO)cc1)C[C@@H](O)c1ccccn1	0.117	0.0073 (inactive)	0.0661 (inactive)	-0.0602 (inactive)	2.62 (inactive)	0.556	0.0001	0.0308	-0.467	1.04	-0.125 (inactive)	-0.0061	6.36 (inactive)	0.848 (inactive)	-0.315 (inactive)	0.429 (inactive)	-0.577	-0.0904 (inactive)	0.654 (inactive)	0.177
OCC1C=C(/C=C/c2ccccc2)CN1Cc1ccccc1Br (stereo not given)	0.307	-2.1 (inactive)	0.0784 (inactive)	0.856 (inactive)	-0.181 (inactive)	0.828	0.126	-0.205	0.818	1.39	0.785 (inactive)	0.457	6.56 (inactive)	0.673 (inactive)	1.17 (inactive)	0.499 (inactive)	0.0524	0.887 (inactive)	-2.84 (inactive)	-0.691
